Sampled rows, rich in hits. Any-hit rate of the full collection: about 1.8%.
GSIS activator: GLuc luminescence reporter in INS-1E cells, primary screen for activators of glucose-dependent secretion of insulin; INS-1E GLuc reporter insulin secretion, 2-3 h; activation, % at 16.6 µM; 370,000 compounds, 0.61% hits; AID 743287;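 active means lowest replicate activation of at least 40%, so every replicate reaches that level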
EWS-Fli block: inhibitors of EWS/Fli oncoprotein transcriptional activity | AID 651661 | inhibition, % at 12.6 µM | 350,000 compounds, 0.67% hits | A673 NR0B1-luciferase reporter, viability-normalised;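 active means mean inhibition of at least 50% after viability correction, with every replicate also passing that limit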;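 further: firefly luciferase signal divided by Alamar Blue viability fluorescence both relative to DMSO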
F508del corr: correctors of CFTR F508del function in bronchial epithelial cells. CFBE cells, YFP halide quenching; stimulated with forskolin plus potentiator P3; % fluorescence drop versus neutral controls. activity (quench increase), % at 7.58 µM. 350,000 compounds, 0.36% hits. AID 720511;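 active means mean added fluorescence quench of at least 8% versus neutral control, with both replicates also reaching 8%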;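 further: cells transiently co-express mutant CFTR-F508del with the halide-sensitive YFP; corrector assay measuring rescue of mutant channel to the surface after 24 h compound exposure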
RAD54 inh: RAD54 (human) branch migration inhibition; RAD54 Holliday junction branch migration, FAM/BHQ fluorescence; inhibition, % at 10.4 µM; Q92698; 360,000 compounds, 0.14% hits;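 active means mean normalized replicate activity at least 40 and at least half of replicates scoring 40 or more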;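 further: inhibitors cause a drop in the FAM fluorescence signal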
Target sequence (Q92698 whole entry, looked up): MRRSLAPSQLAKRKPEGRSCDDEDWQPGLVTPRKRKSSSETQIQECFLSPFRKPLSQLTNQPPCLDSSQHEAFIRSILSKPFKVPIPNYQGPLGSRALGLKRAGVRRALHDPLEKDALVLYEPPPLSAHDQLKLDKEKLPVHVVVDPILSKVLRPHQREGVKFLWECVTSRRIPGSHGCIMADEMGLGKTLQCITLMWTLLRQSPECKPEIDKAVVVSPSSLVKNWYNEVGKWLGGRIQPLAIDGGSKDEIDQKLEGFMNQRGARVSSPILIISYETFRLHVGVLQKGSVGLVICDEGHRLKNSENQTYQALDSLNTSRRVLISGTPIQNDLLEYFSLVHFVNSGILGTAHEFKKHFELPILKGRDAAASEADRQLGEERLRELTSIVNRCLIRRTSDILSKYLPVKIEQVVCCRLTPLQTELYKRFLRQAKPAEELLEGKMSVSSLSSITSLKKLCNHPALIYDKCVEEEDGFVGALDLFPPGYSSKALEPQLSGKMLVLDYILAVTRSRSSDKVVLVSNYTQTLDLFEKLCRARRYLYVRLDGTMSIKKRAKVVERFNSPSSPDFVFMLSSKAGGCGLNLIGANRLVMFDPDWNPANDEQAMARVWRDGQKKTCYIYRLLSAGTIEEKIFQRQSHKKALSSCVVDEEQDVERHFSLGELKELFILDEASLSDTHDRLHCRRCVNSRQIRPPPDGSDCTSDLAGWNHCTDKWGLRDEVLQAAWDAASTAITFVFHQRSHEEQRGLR
LGR2 inh: Drosophila LGR2 receptor signaling inhibition | AID 720647 | inhibition, % at 9.99 µM | HEK293 LGR2, CRE-luciferase, bursicon-stimulated, 4 h | 380,000 compounds, 0.35% hits;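 active means drop in luminescence signal, shown as inhibition above about 50% in the replicate tests, limit read from the data, passing the limit was not always enough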;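 further: agonist challenge used bursicon conditioned medium at about half maximal strength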
RAD52 anneal inh: inhibitors of human RAD52 DNA annealing; P43351; recombinant RAD52 DNA annealing, FRET fluorescence; inhibition, % at 18.7 µM; 360,000 compounds, 0.46% hits; AID 651710;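 active means every replicate showing at least 50% inhibition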
A number is an active result; – = inactive; · = no result shown; ! = not confirmed by another sample.

SMILES | GSIS activator | EWS-Fli block | F508del corr | RAD54 inh | LGR2 inh | RAD52 anneal inh
CCn1nnnc1NCc1ccc(OCc2c(F)cccc2Cl)c(OC)c1 | 42.9 | – | – | · | – | –
O=C(C[C@H]1C=C[C@H](NC(=O)c2cccnc2)[C@@H](CO)O1)NCc1ccncn1 | – | – | – | · | – | –
O=C(CCC(=O)N1CCN(S(=O)(=O)c2ccc(Cl)cc2)CC1)NCc1ccccc1 | – | · | · | – | – | ·
CCCCCCCC(=O)OCC(COC(=O)CCCCCCC)OC(=O)CCCCCCC | – | – | – | – | – | –
CO[C@H]1CC[C@@H]2CCN(C)C(=O)C[C@H](c3ccccc3)CN(C)C(=O)c3cc(C#N)ccc3OC[C@H]1O2 | – | – | · | – | – | –
COc1ccc(CCNC(=O)COC(=O)C2CC2C)cc1OC (centres undefined) | 57 | – | – | – | – | –
CCc1nnc(N2C(=O)c3ccccc3C2(O)c2ccccc2)s1 (centres undefined) | 42 | – | – | – | – | –
COc1ccc(OC)c(CC(=O)NC(c2ccccc2)c2ccccc2)c1 | – | – | – | – | – | –
O=C(CCc1ccccc1)NNC(=O)COc1ccccc1Cl | 137 | – | – | – | – | –
CC(C)(C)c1ccccc1OCC(O)CN1CCN(c2ccccn2)CC1 (centres undefined) | 63.4 | – | – | – | – | –
COc1ccc(CN(C)C[C@H]2OCCCC[C@@H](C)Oc3ccc(NC(=O)Nc4cccc5ccccc45)cc3C(=O)N([C@@H](C)CO)C[C@@H]2C)cc1 | – | 79.6 | – | – | – | –
CC(C)(C)c1ccc(S(=O)(=O)NCc2ccc(C(=O)NCc3ccccn3)cc2)cc1 | – | – | · | · | – | –
O=C(CN1C(=O)c2ccccc2S1(=O)=O)c1ccc2c(c1)OCCO2 | – | 86.1 | – | – | 103.2 | –
O=C(C[C@H]1C[C@H](C(=O)N2CCOCC2)[C@@]2(CCC3CCCC3)c3[nH]c4cc(-c5ccco5)ccc4c3CCN2C1=O)NCCN1CCOCC1 | – | – | – | – | – | –
Cc1nn(-c2ccccc2Cl)c(Cl)c1/C=N/Nc1nc2ccccc2s1 | – | · | · | · | 72.0 | ·
O=C(O)CC/C(=C\c1ccc(N2CCCC2)c([N+](=O)[O-])c1)c1nc2ccccc2s1 | – | – | – | · | – | –
FC(F)(F)c1cnc(N2CCSCC2)c(Cl)c1 | – | – | · | · | – | –
O=S(=O)(CC(CN1CCCCC1)N1CCCCC1)c1ccc2ccccc2c1 (centres undefined) | – | – | – | · | 50.1 | –
C[C@@]12C(=O)Nc3ccc(Br)cc3C(=O)N1[C@H]1c3cc(Br)ccc3OC[C@@H]1[C@@H]2c1ccccc1 | – | – | – | – | – | –
CCCNc1c(NS(=O)(=O)c2ccc(C(C)(C)C)cc2)c(=O)oc2ccccc12 | – | – | – | – | – | –
Cn1c(CCc2ccccc2)nnc1SCC(=O)N1CCOCC1 | · | · | · | – | · | ·
CC1=C(C)CC(C(=O)NNC(=O)c2csc(C)c2C)C(C(=O)O)C1 (centres undefined) | – | – | · | · | – | –
Cc1ccc(-n2c(=O)[nH]cc(C(=O)Nc3ccc4c(c3)OCCO4)c2=O)cc1 | · | · | · | – | · | ·
Nc1ccc(-c2nc3ccc(N)cc3s2)cc1 | – | – | – | – | 53 | –
O=C(Cn1ncc(Cl)c(Cl)c1=O)NC1CCCCC1 | – | 51 | – | – | – | –
SMILES | GSIS activator | EWS-Fli block | F508del corr | RAD54 inh | LGR2 inh | RAD52 anneal inh
C=CCN=c1sc(C(=O)OC)cc(=O)n1CC=C | 50 | · | · | – | – | ·
CCn1ncc2c1C(=O)NC1c3ccccc3C(=O)N21 (centres undefined) | 51.4 | · | · | – | · | ·
CN(C(=O)c1ccno1)c1nnc(-c2cnccn2)s1 | · | · | · | – | · | ·
COCCCN1C(=O)C(CC(=O)NC2CCCCC2)CC(C(=O)N2CCOCC2)=C1C (centres undefined) | – | – | – | · | – | –
O=S1(=O)c2ccc(Br)cc2N2CCC[C@H]2CN1Cc1ccccc1 | – | – | 9.5 | – | – | –
O=C(Nc1ccccc1)C(=O)Nc1ccccn1 | – | · | · | – | 65 | ·
Cc1ccc(C)c(OCC(=O)Nc2nc3ccc([N+](=O)[O-])cc3s2)c1C | – | · | · | – | – | –
Cn1c(=O)c(/C=C/c2ccccc2)nc2ccccc21 | – | – | · | · | – | ·
CC1(C)CCC(=O)N2CC[C@H]3c4cc5ccccc5nc4C[C@@H]1[C@H]32 | – | – | – | – | – | –
CC(C)CC#Cc1ccc2c(c1)O[C@@H](CN(C)Cc1cccc(F)c1)[C@@H](C)CN([C@H](C)CO)S2(=O)=O | – | – | – | – | – | –
COc1ccccc1-c1cnc2c(c1)C(=O)N([C@H](C)CO)C[C@@H](C)[C@@H](CN(C)C(C)=O)O2 | 42 | – | – | – | – | –
Cc1cc(C)c(OCC(=O)OCC(=O)NCCC2=CCCCC2)c(C)c1 | – | – | – | – | – | –
CCc1cc2c(COC(=O)c3cccc(NS(C)(=O)=O)c3)cc(=O)oc2cc1O | 65.3 | · | – | – | – | –
CCC/C(=C1/c2ccccc2C(=O)N1c1ccccc1)c1ccc2c(c1)OCCO2 | – | 62.0 | – | – | – | –
COc1ccc(Br)cc1CNC(=O)Cc1cccs1 | – | – | – | – | – | –
Clc1ccc(SCc2cc(N3CCOCC3)nc(-c3ccccn3)n2)cc1 | – | – | 8.1 | · | – | –
C[C@H](CO)N1C[C@H](C)[C@H](CN(C)C(=O)Nc2ccc(F)cc2)OCCCC[C@H](C)Oc2ccc(NC(=O)Nc3ccccc3)cc2C1=O | – | – | – | – | 59 | –
CC(=O)N(Cc1cc2cc(C)c(C)cc2n2nnnc12)CC1COCCO1 (centres undefined) | 63.1 | · | · | · | · | ·
CC1CCCN(S(=O)(=O)c2ccc(C(=O)Nc3nnc(-c4ccccc4Cl)o3)cc2)C1 (centres undefined) | · | · | · | – | · | ·
CCN(CC)C(=O)n1c(Cc2ccccc2)nc2ccccc21 | 48.1 | – | – | – | – | –
CC(C)C(=O)N1CCN(c2ccc(NC(=O)COc3ccccc3[N+](=O)[O-])cc2)CC1 | – | – | – | – | 63.5 | –
CCc1ccc(/C=N/NC(=O)c2ccccn2)cc1 | – | – | – | – | 71 | –
CCOc1cc2c(c3c1C(c1ccccc1)N(S(=O)(=O)c1ccc(C)cc1)C3)C(=O)C=CC2=O (centres undefined) | · | 62 | – | – | · | –
C[C@H](CO)N1C[C@H](C)[C@H](CN(C)C(=O)Nc2cccc3ccccc23)OCCCC[C@H](C)Oc2ccc(N(C)C)cc2C1=O | – | 66.7 | – | · | – | ·
O=C(NC(c1ccccc1)c1ccc2ccccc2n1)C1CCN(CCOc2ccc(Cl)cc2)CC1 (centres undefined) | · | – | – | – | – | –
Cc1cccc(-c2ccc(C3[C@@H]4CN(Cc5ccccc5)C[C@H]3N4)cc2)c1 (some centres undefined) | – | – | – | · | – | 50.4
CCOC(=O)C1CSCCS(=O)(=O)N1Cc1ccc(F)cc1F (centres undefined) | – | – | – | · | – | –
Cc1ccc2c(c1)cc(CN(C(=O)N1CCOCC1)C1CCCC1)c1nnnn12 | – | – | – | · | – | –
O=C(NC1CCCC1)[C@@H]1N[C@@H]2c3ccc(-c4cccc(F)c4)c(=O)n3C[C@@H]2[C@H]1CO | – | – | – | · | – | –

Screening results as filed in PubChem BioAssay.
